Inconclusive results are not listed. Values without a mark were called inactive. Calls of active or inactive are those of the source. Calls follow the shape of the dose curve; as a rule, active = well fitted cell-killing curve with a large enough effect; inconclusive = small, poorly fitted or top-dose-only effect, or effect the other way; inactive = no such curve, though single readings can be large or run the other way.
Potency is read from the fitted curve at half-maximal effect.

The test is described as follows: Viability qHTS for spleen associated tyrosine kinase inhibitor (SYKi) drug resistant MV4-11 cells (AID 1963824). Also: nearly all actives have a fitted effect of over 35% in size. Conditions: SYKi-resistant MV4-11 viability, CellTiter-Glo, 72 h; series mostly up to 45 µM. The essentials: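 SYK-inhibitor-resistant MV4-11 AML cells were seeded at 500 per well onto compound and cultured 72 hours (37 °C, 5% CO2). CellTiter-Glo was then added, and after 10 min at room temperature, luminescence gave viability.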
(Quantitative high-throughput screening tests each substance at several concentrations.)
Turning to `COc1ccc(C2(O)CCC(N3CC[C@@H](NC(=O)CNC(=O)c4cccc(C(F)(F)F)c4)C3)CC2)cn1` (some centres undefined), the Potency entry is “inactive”.

As to `Cn1cnc(-c2nccc3c(=O)[nH]c(OCCCC(F)(F)F)nc23)c1`, the Potency was 9.2 µM (active).

As to `C[C@]1(OC(=O)/C=C\c2ccc(O)cc2)C[C@@H](O)[C@]2(O)C=CO[C@@H](O[C@@H]3O[C@H](CO)[C@@H](O)[C@H](O)[C@H]3O)C12` (some centres undefined), the Potency result was “inactive”.

Take `O=C(/C=C/n1cnc(-c2cc(C(F)(F)F)cc(C(F)(F)F)c2)n1)NNc1cnccn1`: the Potency is 1.46 µM (active).

For the molecule `COC1CC(OC2CCC3(C)C(=CCC4C3CCC3(C)C(C(C)O)CCC43O)C2)OC(C)C1OC1OC(C)C(OC2OC(COC3OC(COC4OC(CO)C(O)C(O)C4O)C(O)C(O)C3O)C(O)C(O)C2O)C(OC)C1O` (centres undefined), the viability, % of control was 97.1% [at 9.25 µM].

Consider `CNC(=O)c1ccc2cc([C@@]3(O)CCn4cncc43)ccc2c1`, for which the Potency result is “inactive”.

As for `COC(=O)c1ccc(O[C@@H]2O[C@H](CO)[C@@H](O)[C@H](O)[C@H]2O)c(OC)c1`, the Potency result was “inactive”.

As for `O=C1c2ccc(Nc3ccc(F)cc3F)cc2CCc2ccc(OCC(O)CO)cc21` (centres undefined), the Potency was 9.2 µM (active).

On to `CC(C)(O)C(=O)N1CCN(c2ccc(C(F)(F)F)c(C3=C(c4c[nH]c5ccccc45)C(=O)NC3=O)c2)CC1`, for which the Potency was 0.366 µM (active).

For the molecule `Nc1nc2c(ncn2[C@@H]2O[C@H](CO)[C@@H](O)[C@H]2O)c(=O)[nH]1`, the Potency result is “inactive”.

Consider `C[C@@H]1C[C@H]2[C@@H]3CCC4=CC(=O)C=C[C@]4(C)[C@@]3(F)[C@@H](O)C[C@]2(C)[C@@]1(O)C(=O)COP(=O)(O)O`, for which the Potency entry is “inactive”.

Take `C=C1CCCC2(C)CCC(C(C)(C)OC3OC(C)C(O)C(O)C3OC(=O)/C(C)=C\C)CC12` (centres undefined): the Potency is 8.93 µM (active).

In the case of `Oc1ccc(-c2cnc3ccc(NCc4ccco4)nn23)cc1`, the Potency was 0.092 µM (active).

Turning to `Clc1ccc(Cn2c(Cc3ccccc3)nc3ccccc32)cc1`, the Potency is 16.4 µM (active).

Take `O=C(Nc1ccc(Cl)cc1)Nc1cccc(-c2cccc(N3CCCC3)n2)c1`: the Potency is 14.6 µM (active).

In the case of `CCOc1ccc(-n2c(C(C)N(Cc3cccnc3)C(=O)Cc3ccc(F)c(C(F)(F)F)c3)nc3ncccc3c2=O)cc1` (centres undefined), the Potency is 16.4 µM (active).

For the molecule `Cc1nc2ccccc2n1Cc1ccc(Cl)cc1`, the Potency is 0.422 µM (active).

For `C=C1C(OC(C)=O)[C@@]23CCC4[C@](C)(C(=O)O)CCC[C@@]4(C)[C@]2(O)CC[C@H]1C3` (some centres undefined), the Potency entry was “inactive”.

Regarding `C=C1CCC2C(C)(C(=O)O)CCCC2(C)C1CC/C(C)=C\CO` (centres undefined), the Potency entry was “inactive”.

With `C=C1C(=O)O[C@@H]2[C@H]1CCC(C)=C1CCC(=O)O[C@]12C`, the Potency was 2.59 µM (active).

Consider `COc1ccc(N2CCOCC2)c2sc(NC(=O)N3CCC(C)(O)CC3)nc12`, for which the Potency result is “inactive”.

Turning to `CC(C)c1onc(-c2c(Cl)cccc2Cl)c1COc1ccc(/C=C/c2cccc(C(=O)O)c2)c(Cl)c1`, the Potency was 14.8 µM (active).

As for `COC(=O)C#Cc1ccc([N+](=O)[O-])cc1`, the Potency is 2.59 µM (active).

Consider `COc1cc2ncnc(Nc3ccc(O)cc3)c2cc1OC`, for which the Potency was 7.31 µM (active).

Turning to `COc1ccc(Oc2cc(C)c(-c3csc(NC(=O)c4ccncc4)n3)c(C)c2)cc1`, the Potency was 0.092 µM (active).

Take `CC1(CO)CC(O)C2(C)CCC3(C)C(=CCC4C5(C=O)CCC(OC6OC(C(=O)O)C(O)C(O)C6OC6OC(C(=O)O)C(O)C(O)C6O)C(C)(C)C5CCC43C)C2C1` (centres undefined): the viability, % of control is 98.3% [at 9.25 µM].

Turning to `COC(=O)C1=CO[C@@H](O[C@@H]2O[C@H](CO)[C@@H](O)[C@H](O)[C@H]2O)/C(=C\CO)[C@@H]1CC(=O)OCCc1ccc(O)cc1`, the Potency entry is “inactive”.

Take `CCC[C@H](N[C@@H](C)C(=O)N1[C@H](C(=O)O)C[C@@H]2CCCC[C@@H]21)C(=O)O`: the Potency result was “inactive”.

Consider `CCOC(=O)c1cc2ccc(O)cc2oc1=O`, for which the Potency is 14.6 µM (active).

The values above are taken from PubChem BioAssay (NCATS).
